Compound activity: PubChem, National Center for Advancing Translational Sciences (NCATS)
AmpC inh detg = blocks E. coli AmpC beta-lactamase in detergent assay; Potency, µM (highest dose often 114 µM), for inactives: at the highest dose activity change, negative = inhibition, most hits filed as inhibitors; hit rate 0.041% among 370,000; AmpC hydrolysis of nitrocefin, absorbance 480 nm, 0.01% Triton; P00811;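 also: 0% = no-compound wells and -100% = no-enzyme wells; nearly all actives have a fitted effect of over 25% in size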
Target sequence (P00811 whole entry, looked up): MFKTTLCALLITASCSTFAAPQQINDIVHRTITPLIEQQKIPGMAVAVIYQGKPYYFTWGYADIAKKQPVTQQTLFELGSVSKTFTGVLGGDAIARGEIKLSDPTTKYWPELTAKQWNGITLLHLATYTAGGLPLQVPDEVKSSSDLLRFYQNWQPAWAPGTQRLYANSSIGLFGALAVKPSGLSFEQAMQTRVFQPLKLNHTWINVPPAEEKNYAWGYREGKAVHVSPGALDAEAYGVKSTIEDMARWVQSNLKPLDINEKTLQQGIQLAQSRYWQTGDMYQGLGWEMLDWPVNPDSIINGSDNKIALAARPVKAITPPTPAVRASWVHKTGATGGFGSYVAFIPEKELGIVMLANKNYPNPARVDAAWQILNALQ
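AmpC (5.3 nM in the dispensed reagent) in 20 mM phosphate pH 7.0 with 0.01% (detergent screen) or 0.0001% Triton X-100 was preincubated with compounds for 15 min at room temperature. Nitrocefin was then added from an 800 uM solution, and hydrolysis was followed at 480 nm.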
Pf growth 96h = inhibits malaria parasite growth, 96 h. hit rate 6.9% among 320,000. P. falciparum luciferase reporter growth, 96 h. Potency, µM (titrated, usually from 28.7 µM), for inactives: at the highest dose activity change, negative = inhibition, actives largely listed as inhibitors
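Cell-based qHTS: luciferase-tagged P. falciparum in erythrocytes (2% hematocrit, 0.05% parasitemia final) incubated with compounds for 96 hours, 37 C, 5% CO2; luciferase detection reagent then added and luminescence measured.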
AMA1-RON2 inh = inhibitors of Plasmodium falciparum AMA1-RON2 interaction; AlphaScreen AMA1-biotinylated RON2 peptide binding; Potency, µM (series often up to 58.2 µM), inactives show top-dose activity change, negative = inhibition, hits mostly inhibitors; hit rate 0.2% among 360,000;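 also: 0% = vehicle wells and -100% = peptide control; nearly all actives have a fitted effect of over 45% in size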
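AMA1 (3D7) with his tag at 25 nM final met compounds first, then biotinylated RON2 peptide at 25 nM; detection used donor plus acceptor beads, 10 µg/mL apiece, read by AlphaScreen after 30 min at room temperature.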
Pf growth 48h = P. falciparum growth inhibition at 48 hours (one generation) | P. falciparum luciferase growth in erythrocytes, 48 h | hit rate 5.9% among 310,000 | Potency, µM (series often up to 28.7 µM), for inactives: top-dose activity change, negative = inhibition, actives largely listed as inhibitors
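Cell-based growth assay: transgenic P. falciparum expressing firefly luciferase, cultured in red cells within RPMI 1640 containing 0.5% w/v Albumax, 24 mM bicarbonate and gentamycin. A drop in luciferase activity indicates inhibition.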
AmpC no deterg = AmpC beta-lactamase inhibition without detergent. AmpC nitrocefin hydrolysis, absorbance 480 nm, 0.0001% Triton. hit rate 0.52% among 330,000. P00811. Potency, µM (top dose mostly 57.1 µM), without a hit: at the top dose activity change, negative = inhibition, most hits filed as inhibitors;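 also: plate controls were no compound for no effect and no enzyme for full effect; nearly all actives have a fitted effect of over 20% in size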
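20 mM phosphate pH 7.0 + 0.01% (detergent screen) or 0.0001% Triton X-100; 5.3 nM AmpC reagent; cpd preinc 15 min RT; nitrocefin (800 uM stock) to start; A480 q20 s × 4 min; Activity was normalised to no-enzyme and no-compound control wells.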
HCV inh = inhibitors of hepatitis C virus infection; AID 651820; hit rate 3.4% among 340,000; Potency, µM (highest dose often 41.8 µM), for inactives: at the highest dose activity change, negative = inhibition, actives largely listed as inhibitors; Huh7.5.1 HCVcc-Cre infection, luciferase reporter, 44 h
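Whole-lifecycle infectious HCVcc-Cre system; cells 1,000/well, compound then virus (~0.5 moi) added 4 h after plating, 44 h culture. Luciferase read 15 sec following 15 min substrate incubation, room temp.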
* = called active by the depositor; ? = inconclusive; . = not tested or not shown. Rows were chosen to be rich in hits. Some 11% of all compounds tested hit in one or more screens of this group. Calls follow the shape of the dose curve; as a rule, active = well fitted curve in the direction sought with a large enough effect; inconclusive = small, poorly fitted or top-dose-only effect, or another doubt; inactive = no such curve, though single readings can be large; an effect the other way counts as inactive or inconclusive. Unless noted, % is scaled to controls: 0 for no effect and ±100 for the full control effect; potency is read from the fitted curve at half-maximal effect.

SMILES	AmpC inh detg	Pf growth 96h	AMA1-RON2 inh	Pf growth 48h	AmpC no deterg	HCV inh
O=c1cc(CN2CCN(C/C=C/c3ccccc3)CC2)c2cc(O)ccc2o1	2%	2.9µM*	-14%	3.3µM*	-1%	?
CCCc1cc(=O)oc2cc(C)cc(OC(C)C(=O)NCC3CCC(C(=O)O)CC3)c12 (stereo unspecified)	-4%	?	0%	0%	-13%	11%
O=C(CN1C(=O)S/C(=C\c2cccs2)C1=O)Nc1ccc(O)c(C(=O)O)c1	10%	10µM*	1%	-12%	-24%	5%
Cc1ccc2c(c1)c1c(c(=O)n(-c3ccccc3C)c(=O)n1CC(=O)NCC1CCCO1)n2C (stereo unspecified)	-2%	9.3µM*	2%	?	59%	-26%
N#C/C(=C\c1ccccc1)C(=O)NC1CC1	-6%	16%	3%	8%	-15%	11%
CN(C)c1cccc(NC(=O)C2Cc3c(-c4cccnc4)ccnc3O2)c1 (stereo unspecified)	.	.	0%	.	.	.
Cc1cc(/C=C2\SC(=O)NC2=O)c(C)n1-c1ccc(N2CCOCC2)cc1	-4%	?	-1%	10µM*	-29%	0%
O=C(CSc1nnc(COc2ccccc2)o1)Nc1cc(C(F)(F)F)ccc1Cl	4%	.	.	.	.	.
O=C(CCCCCn1c(=O)c2sccc2n(Cc2ccccc2Cl)c1=O)NCc1ccc2c(c1)OCO2	24%	.	.	.	.	.
C=C(C)COc1ccc2c(C)c(C)c(=O)oc2c1OCC(=C)C	?	4%	-1%	12µM*	-11%	-28%
COC(=O)c1c(-c2cccs2)csc1NC(=O)COc1c(C)ccc(C)c1C	22%	.	.	.	.	.
O=C(CSc1oc(-c2cccs2)nc1S(=O)(=O)c1ccccc1)Nc1ccc(F)cc1	6%	.	.	.	.	.
CCN(CC)CCNC(=O)CSc1c2c(nc3cc(Cl)ccc13)CCCC2	1%	14%	-7%	?	26%	10µM*
Cc1ccc(S(=O)(=O)NCc2nc3nc(C)cc(C)n3n2)c(C)c1	-7%	?	19%	32%	-15%	7%
CNC(=O)N(O)C1N(/N=C/c2ccccc2O)C(=S)SC1(C)C (stereo unspecified)	-3%	63%	84%	-9%	5%	15%
Cc1cc(C)cc(NC(=O)N2CCC(C(N)=O)(N3CCCCC3)CC2)c1	23%	.	.	.	.	.
O=C(CSc1nc2ccccc2c(=O)n1CCCN1CCOCC1)c1c[nH]c2ccccc12	?	?	13%	?	183%	14µM*
Cc1ccc(NC(=O)c2cccs2)cc1[N+](=O)[O-]	-6%	?	-2%	27%	-34%	7.9µM*
COc1cc(/C=N/NC(=S)NC(C)C)ccc1OCC(=O)Nc1c(C)cc(C)cc1C	6%	13µM*	63%	12µM*	4%	-4%
Cc1nonc1C(=O)N/N=C/c1ccncc1	2%	8.3µM*	-2%	8%	-15%	5%
CCCCc1cc(=O)oc2cc(C)cc(OCC(=O)NCc3cccnc3)c12	0%	9.3µM*	7%	10µM*	85%	?
N#C/C(=N\Nc1ccc([N+](=O)[O-])cc1)C(N)=S	-6%	?	26%	-8%	-20%	10µM*
COC(=O)c1ccc(C2SCC(=O)N2Cc2ccccc2)cc1 (stereo unspecified)	-5%	4%	-2%	-21%	-29%	7%
CCn1cc(Cl)c(C(=O)Nc2ccc3c(c2)OCCO3)n1	-8%	14%	-2%	246%	-31%	-14%
COc1ccc(Cl)cc1C(=O)Nc1ccc2oc(-c3ccc(C(C)(C)C)cc3)nc2c1	1%	.	.	.	.	.
SMILES	AmpC inh detg	Pf growth 96h	AMA1-RON2 inh	Pf growth 48h	AmpC no deterg	HCV inh
CCCN1Cc2cccc(C(=O)NC(CC(=O)OCC)c3ccc(C)cc3)c2C1=O (stereo unspecified)	0%	0%	-17%	?	132%	6%
Cc1cc(NC(=O)CSc2nc3ccccc3c(=O)n2-c2ccccc2)no1	5%	.	17%	29%	-29%	9%
CC1=C(C)/C(=N\OC(=O)/C=C/c2ccccc2)C=CC1=O	-21%	?	-7%	10µM*	-7%	-3%
Cc1nc2ncnn2c(C)c1CCC(=O)N1CCN(c2ccccc2)CC1	2%	.	.	.	.	.
COc1ccc(-c2cc3ccc(O)c(CN4CCOCC4)c3oc2=O)cc1OC	15%	.	.	.	.	.
CC(C)Nc1nc2c(S(=O)(=O)c3cccc(Cl)c3)nnn2c2ccsc12	15%	.	.	.	.	.
Cc1cc(/C=C2/NC(=O)NC2=O)c(C)n1-c1ccccn1	-8%	9.3µM*	-2%	10%	-18%	7%
c1ccc(COCCN2CCN(CCOCc3ccccc3)CC2)cc1	4%	-15%	3%	.	56%	-21%
COc1ccc(N(Cc2cc3ccc(C)cc3[nH]c2=O)C(=O)c2ccco2)cc1	?	-29%	-2%	2%	-19%	8%
COc1ccc(C(=O)CN2C(=O)N(c3ccc(C(C)=O)cc3)S(=O)(=O)c3ccccc32)cc1	9%	.	.	.	.	.
N=c1c(C(=O)NCCc2ccccc2)cc2c(=O)n3ccccc3nc2n1CCCN1CCOCC1	-6%	?	-13%	2.1µM*	24%	?
CCOc1ccccc1CNC(c1ccccc1)c1ccccc1	-6%	?	11%	73%	-18%	-16%
CC(=O)c1c(C)[nH]c(C(=O)OCC(=O)NCc2ccc(Cl)cc2)c1C	-14%	?	0%	?	-10%	11µM*
CC(=O)N1c2ccc(S(=O)(=O)N3CCC(C(=O)Nc4ccc(C)cn4)CC3)cc2CC1C (stereo unspecified)	?	?	-3%	?	10%	11µM*
COc1ccc(CCN2C(=O)CN(C3CCCCCC3)C(=O)C2c2ccc(C)cc2)cc1OC (stereo unspecified)	0%	.	.	.	.	.
Cc1ccc2c(C(=O)CN3CCN(C4CCCCC4)CC3)c(C)[nH]c2c1	-9%	-20%	4%	2.6µM*	36%	-29%
COc1ccc(CCNC2CC(C)N(C)CC2C)cc1OC (stereo unspecified)	?	?	-10%	2%	-21%	?
CC(C)Cn1cc(C(=O)NC2CCN(Cc3ccccc3)CC2)c2c3ccccc3n(C)c2c1=O	1%	?	.	2.6µM*	55%	.
Cc1cc(C)n(-c2nnc(NC34CC5CC(CC(C5)C3)C4)nn2)n1	-13%	2.9µM*	-15%	3.3µM*	0%	14%
COC(=O)CC1Oc2ccccc2-n2cc(-c3ccc(Cl)cc3)nc21 (stereo unspecified)	2%	.	.	.	.	.
